Inconclusive results are not listed. The source made the active and inactive calls. Calls follow the shape of the dose curve; as a rule, active = well fitted curve in the direction sought with a large enough effect; inconclusive = small, poorly fitted or top-dose-only effect, or another doubt; inactive = no such curve, though single readings can be large; an effect the other way counts as inactive or inconclusive.
How the values were obtained:
[1] = qHTS of pediatric cancer cell lines to identify multiple opportunities for drug repurposing: Primary screen for OHS-50 cells (AID 1347103); also: nearly all actives have a fitted effect of over 40% in size; also: potency is read from the fitted curve at half-maximal effect
How it was run: (§1)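 Cells (500-1,000/well) rested 5 h, then received compounds for 48 h; metabolically active cells were measured by CellTiter-Glo luminescence. Final concentrations spanned up to 46 µM (MIPE, 11-point) or 0.59 nM-46 µM (NPC, 8-point) in primary screens, 11-point in follow-ups.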

[2] = qHTS of pediatric cancer cell lines to identify multiple opportunities for drug repurposing: Primary screen for MG 63 (6-TG R) cells (AID 1347105); also: nearly all actives have a fitted effect of over 50% in size; also: potency is read from the fitted curve at half-maximal effect
How it was run: (§2)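 CRCs from 8- or 11-point titrations (lowest final 0.59 nM NPC, 0.78 nM MIPE). Cell viability: CellTiter-Glo after 48 h incubation, 15 min room-temperature development, luminescence imaging.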

[3] = qHTS of pediatric cancer cell lines to identify multiple opportunities for drug repurposing: Primary screen for control Hh wild type fibroblast cells (AID 1347106);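 also: series mostly up to about 46 µM; a drop in luminescence marks cytotoxicity and a rise apparent proliferation; nearly all actives have a fitted effect of over 55% in size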
How it was run: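 Viability after 48 h compound treatment at 37C, 500-1,000 cells/well, read as ATP luminescence with CellTiter-Glo. Primary screens used 11-point (MIPE, 0.78 nM-46 µM) or 8-point (NPC, 0.59 nM-46 µM) final concentrations; follow-up screens used 11-point dilutions.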

[4] = qHTS of pediatric cancer cell lines to identify multiple opportunities for drug repurposing: Primary screen for Rh30 cells (AID 1347107); also: series mostly up to about 46 µM; nearly all actives have a fitted effect of over 75% in size
How it was run: (§3)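 Cells (500-1,000/well) in growth media were settled 5 h at 37 degrees C, then given compounds for 48 h. Viability was read as CellTiter-Glo luminescence. Primary runs used MIPE at 11 points (0.78 nM-46 µM) and NPC at 8 points (0.59 nM-46 µM); follow-ups used 11 points.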

[5] = qHTS of pediatric cancer cell lines to identify multiple opportunities for drug repurposing: Primary screen for Rh18 cells (AID 1347102); also: nearly all actives have a fitted effect of over 65% in size
How it was run: as §3

[6] = qHTS of pediatric cancer cell lines to identify multiple opportunities for drug repurposing: Primary screen for Rh41 cells (AID 1347108);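 also: series mostly up to about 46 µM; luminescence drop marks cytotoxic hits; nearly all actives have a fitted effect of over 70% in size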
How it was run: as §2

[7] = qHTS of pediatric cancer cell lines to identify multiple opportunities for drug repurposing: Confirmatory screen for NB1643 cells (AID 1347109); also: nearly all actives have a fitted effect of over 45% in size; also: potency is read from the fitted curve at half-maximal effect
How it was run: as §3

[8] = qHTS of pediatric cancer cell lines to identify multiple opportunities for drug repurposing: Confirmatory screen for A673 cells (AID 1347110); settings: A673 Ewing sarcoma cell viability;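 also: potency is read from the fitted curve at half-maximal effect; cells exposed to compound for 48 h before the viability read; nearly all actives have a fitted effect of over 65% in size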
How it was run: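 Concentration-response curves came straight from titrations: 11 points (0.78 nM to 46 µM) for MIPE and several concentrations (0.59 nM to 46 µM) for NPC in primary, 11 points in follow-up. Readout: ATP luminescence at 48 h.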

[9] = qHTS of pediatric cancer cell lines to identify multiple opportunities for drug repurposing: Confirmatory screen for BT-12 cells (AID 1347112); also: nearly all actives have a fitted effect of over 55% in size; also: potency is read from the fitted curve at half-maximal effect
How it was run: as §3

[10] = qHTS of pediatric cancer cell lines to identify multiple opportunities for drug repurposing: Confirmatory screen for LAN-5 cells (AID 1347113); also: nearly all actives have a fitted effect of over 65% in size; also: potency is read from the fitted curve at half-maximal effect
How it was run: as §3

[11] = qHTS of pediatric cancer cell lines to identify multiple opportunities for drug repurposing: Confirmatory screen for DAOY cells (AID 1347114); also: nearly all actives have a fitted effect of over 65% in size; also: potency is read from the fitted curve at half-maximal effect
How it was run: (§4)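 Viability measured as metabolically active cells via CellTiter-Glo luminescence following 48 hours of compound exposure, 11-point dilutions in confirmatory testing. 500-1,000 cells/well plated 5 hours before dosing; controls were DMSO and 2.3 µM bortezomib.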

[12] = qHTS of pediatric cancer cell lines to identify multiple opportunities for drug repurposing: Confirmatory screen for NB-EBc1 cells (AID 1347115);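 also: cells exposed to compound for 48 h before the viability read; nearly all actives have a fitted effect of over 45% in size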; also: potency is read from the fitted curve at half-maximal effect
How it was run: as §3

[13] = qHTS of pediatric cancer cell lines to identify multiple opportunities for drug repurposing: Confirmatory screen for SJ-GBM2 cells (AID 1347116); also: nearly all actives have a fitted effect of over 60% in size
How it was run: as §4

[14] = qHTS of pediatric cancer cell lines to identify multiple opportunities for drug repurposing: Confirmatory screen for TC32 cells (AID 1347118); settings: TC32 Ewing sarcoma cells viability qHTS
How it was run: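 qHTS, TC32, 48 h drug treatment, CellTiter-Glo luminescence as a proxy for metabolically active cells; primary top concentration 46 µM (MIPE 11-pt, NPC 8-pt); confirmatory 11-pt.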

[15] = qHTS of pediatric cancer cell lines to identify multiple opportunities for drug repurposing: Confirmatory screen for MG 63 (6-TG R) cells (AID 1347119); also: nearly all actives have a fitted effect of over 55% in size; also: potency is read from the fitted curve at half-maximal effect
How it was run: as §3

[16] = qHTS of pediatric cancer cell lines to identify multiple opportunities for drug repurposing: Confirmatory screen for control Hh wild type fibroblast cells (AID 1347121); also: nearly all actives have a fitted effect of over 70% in size
How it was run: as §3

[17] = qHTS of pediatric cancer cell lines to identify multiple opportunities for drug repurposing: Primary screen for BT-12 cells (AID 1347101); also: nearly all actives have a fitted effect of over 25% in size; also: potency is read from the fitted curve at half-maximal effect
How it was run: as §1

[18] = qHTS of pediatric cancer cell lines to identify multiple opportunities for drug repurposing: Primary screen for RD cells (AID 1347104); also: nearly all actives have a fitted effect of over 55% in size; also: potency is read from the fitted curve at half-maximal effect
How it was run: as §2

[19] = qHTS of pediatric cancer cell lines to identify multiple opportunities for drug repurposing: Confirmatory screen for SK-N-MC cells (AID 1347111); settings: SK-N-MC cell viability;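 also: potency is read from the fitted curve at half-maximal effect; cells exposed to compound for 48 h before the readout; nearly all actives have a fitted effect of over 70% in size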
How it was run: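 Metabolically active cells were quantified by ATP-dependent luminescence (CellTiter-Glo, 15 min at room temperature) following 48 h treatment. Cells had been plated at 500-1,000 per well and settled for 5 h beforehand.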

[20] = qHTS of pediatric cancer cell lines to identify multiple opportunities for drug repurposing: Confirmatory screen for BT-37 cells (AID 1347117); settings: BT-37 pediatric cancer cells, viability
How it was run: as §3

Measured: Potency

COC(=O)C1=C(C)NC(C)=C(C(=O)OCC(C)C)C1c1ccccc1[N+](=O)[O-] (stereo not drawn)
active: [1] 24.6 µM
inactive: [2] | [3] | [4]

Nc1ccc([N+](=O)[O-])cc1O
active: [8] 2.14 µM | [14] 7.59 µM
not listed: [1] | [2] | [3] | [17] | [18] | [19] | [20]
inactive: all other assays above

Oc1c(Br)cc(Br)c2cccnc12
active: [17] 27.6 µM | [1] 15.5 µM | [18] 23.7 µM | [2] 21.1 µM | [7] 26.1 µM | [8] 11.7 µM | [19] 1.17 µM | [10] 18.5 µM | [12] 26.1 µM | [20] 18.5 µM | [14] 1.65 µM | [15] 16.5 µM
inactive: [3] | [13]

Cc1[nH]cnc1CN1CCc2c(c3ccccc3n2C)C1=O
inactive: [17] | [5] | [2] | [3] | [4] | [6]

Nc1ccc(O)c([N+](=O)[O-])c1
inactive: [5] | [1] | [18] | [2] | [3] | [4] | [6]

O=C1CN(/N=C/c2ccc([N+](=O)[O-])o2)C(=O)N1
inactive: [5] | [1] | [3] | [4]

Cc1c(C(=O)O)c(O)cc2c1C(=O)c1c(O)c([C@@H]3O[C@H](CO)[C@@H](O)[C@H](O)[C@H]3O)c(O)c(O)c1C2=O
inactive: [18] | [4]

CC(N)C(=O)OC(C)(C)Cc1ccc(Cl)cc1 (stereo not drawn)
inactive: [17] | [5] | [2] | [3] | [4] | [6]

CCCSc1ccc2nc(NC(=O)OC)[nH]c2c1
inactive: [3] | [4] | [16]
active: [17] 2.76 µM | [1] 0.872 µM | [2] 0.668 µM | [7] 2 µM | [8] 2 µM | [19] 1.58 µM | [9] 25.1 µM | [10] 8.91 µM | [11] 1.26 µM | [20] 3.98 µM | [14] 0.355 µM | [15] 1.26 µM

COc1ccc(-c2cc(=S)ss2)cc1
inactive: [5] | [2] | [3] | [4] | [6]

O=Cc1ccc(O)c(O)c1O
inactive: [17] | [1] | [2] | [3] | [4] | [6]

COc1cc(NC(C)CCCN)c2ncccc2c1 (stereo not drawn)
inactive: [2] | [3] | [4]
active: [1] 24.6 µM

CCCOC(=O)c1ccc(O)cc1
inactive: [17] | [5] | [18] | [2] | [3] | [4] | [6]

CN(C)c1ccc(N=NS(=O)(=O)O)cc1
inactive: [5] | [1] | [18] | [2] | [3] | [4] | [6]

O=c1cc(-c2ccccc2)oc2ccccc12
inactive: [5] | [2] | [3] | [6]

CCCCCCOc1ccccc1C(N)=O
inactive: [5] | [2] | [3] | [4] | [6]

CC(C)OC(=O)c1cc(C(=O)OC(C)C)cc([N+](=O)[O-])c1
inactive: [5] | [1] | [18] | [2] | [3] | [4] | [6]

c1ccc(CCNc2nc(-c3ccccc3)cs2)cc1
inactive: [5] | [2] | [3] | [4] | [6]

Cc1nc2ccccc2n1Cc1ccc(Cl)cc1
active: [1] 3.47 µM
inactive: [5] | [2] | [3] | [4]

O=c1[nH]c2ccccc2n1CCCN1CCN(C(c2ccccc2)c2ccccc2)CC1
inactive: [2] | [3] | [4]
active: [1] 15.5 µM

CN1CCN(c2cc3c(nn2)Oc2ccccc2N3C)CC1
inactive: [17] | [5] | [2] | [3] | [4] | [6]

COC(=O)C1=C(C)NC(C)=C(C(=O)OCC(C)=O)C1c1ccccc1[N+](=O)[O-] (stereo not drawn)
inactive: [5] | [4] | [6]

C#CC1(O)CC[C@H]2[C@@H]3CCC4=CCCC[C@@H]4[C@H]3CC[C@@]21C (stereo partly drawn)
active: [2] 21.1 µM
inactive: [5] | [3] | [4] | [6]

CCCC(=O)OC[C@@H](OC(=O)CCC)[C@@H](OC(=O)CCC)[C@H](Cn1c2nc(=O)[nH]c(=O)c-2nc2cc(C)c(C)cc21)OC(=O)CCC
inactive: [2] | [3] | [4]
active: [17] 27.6 µM

Nc1nc2ccc([N+](=O)[O-])cc2s1
inactive: [18] | [2] | [3] | [4] | [6]
active: [1] 25.2 µM

NC(=O)C(c1ccccc1)(c1ccccc1)[C@@H]1CCN(CCc2ccc3c(c2)CCO3)C1
inactive: [17] | [2] | [3] | [4] | [6]

C#C[C@]1(O)CC[C@H]2[C@@H]3CCc4cc(O)ccc4[C@H]3CC[C@@]21C
active: [1] 24.6 µM
inactive: [2] | [3] | [4]

Reference: PubChem BioAssay (NCATS)
